# Source: the supplement of paper PMC10037445
# In all, about 2,900 compounds were measured (“NF-kB SEAP reporter activity, fold change vs agonist alone”: median about 0.99, highest 2% from about 2.6 on). This excerpt belongs to a sample that is enriched for the highest values.
# Legend:
# [1] = tested on: RAW-Dual; assay: NF-kB SEAP reporter activity, fold change vs agonist alone; cytotoxicity flag (confluency mask): cytotoxic (confluency <70% of control); higher = enhanced NF-kB activity
# Summary of the method: (§1)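 Library stock was pin-tooled at 50 nL into 384-well plates of RAW-Dual macrophages (50,000 cells/well, DMEM), followed 1 h later by a PRR agonist, and the cells were kept at 37 °C, 5% CO2. Supernatant collected after 20 hours was read for IRF by QuantiLuc luminescence and for NF-κB by QuantiBlue absorbance at 620 nm. Reporter activity is fold change over agonist-alone wells, and a well counted as cytotoxic when its IncuCyte confluency was below 70% of agonist controls in both mask sets.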
# [2] = tested on: RAW-Dual; assay: NF-kB SEAP reporter activity, fold change vs agonist alone; higher = enhanced NF-kB activity
# Summary of the method: as §1
# [3] = tested on: RAW-Dual; assay: NF-kB SEAP reporter activity, fold change vs agonist alone; cytotoxicity flag (confluency mask): not cytotoxic; higher = enhanced NF-kB activity
# Summary of the method: as §1
# [4] = agonist: ODN 1826 (TLR9) 0.5 ug/mL
# [5] = agonist: Pam2CSK4 (TLR2/6) 0.1 ug/mL
# [6] = agonist: Pam3CSK4 (TLR2/1) 0.1 ug/mL
# [7] = library stock concentration (final ~1000-fold dilution): 10 mM, cytotoxicity flag (confluency mask): cytotoxic (confluency <70% of control), agonist: Imiquimod (TLR7) […]
# [8] = library stock concentration (final ~1000-fold dilution): 10 mM, cytotoxicity flag (confluency mask): cytotoxic (confluency <70% of control), agonist: MPLA (TLR4) […]
# [9] = library stock concentration (final ~1000-fold dilution): 10 mM, cytotoxicity flag (confluency mask): not cytotoxic, agonist: Imiquimod (TLR7) […]
# [10] = library stock concentration (final ~1000-fold dilution): 10 mM, cytotoxicity flag (confluency mask): not cytotoxic, agonist: MPLA (TLR4) […]
smiles,measurement,setting,value
O=S(=O)(NCCN1CCNCC1)c1ccc(NC2CCCCC2)c(NCc2ccccc2)c1 (library stock concentration (final ~1000-fold dilution): 10 mM),NF-kB SEAP reporter activity,[1]; agonist: LPS (TLR4) 0.1 ug/mL,1.57
same,NF-kB SEAP reporter activity,[1]; [4],1.13
same,NF-kB SEAP reporter activity,[1]; [5],1.04
same,NF-kB SEAP reporter activity,[1]; [6],1.73
O=S(=O)(NCCN1CCNCC1)c1ccc(NC2CCCCC2)c(NCc2ccccc2)c1,NF-kB SEAP reporter activity,[2]; [7],1.27
same,NF-kB SEAP reporter activity,[2]; [8],2.03
CN(C)CCCSC(=N)N.Cl.Cl,NF-kB SEAP reporter activity,[2]; [9],0.831
same,NF-kB SEAP reporter activity,[2]; [10],0.973
CN(C)CCCSC(=N)N.Cl.Cl (library stock concentration (final ~1000-fold dilution): 10 mM),NF-kB SEAP reporter activity,[3]; agonist: LPS (TLR4) 0.1 ug/mL,1.14
same,NF-kB SEAP reporter activity,[3]; [4],0.97
same,NF-kB SEAP reporter activity,[3]; [5],1.01
same,NF-kB SEAP reporter activity,[3]; [6],0.975
CC(C)CC(NC(=O)C1OC1C(=O)O)C(=O)NCCCCNC(=N)N (configuration not stated),NF-kB SEAP reporter activity,[2]; [9],0.971
same,NF-kB SEAP reporter activity,[2]; [10],1.11
CC(C)CC(NC(=O)C1OC1C(=O)O)C(=O)NCCCCNC(=N)N (configuration not stated) (library stock concentration (final ~1000-fold dilution): 10 mM),NF-kB SEAP reporter activity,[3]; agonist: LPS (TLR4) 0.1 ug/mL,0.999
same,NF-kB SEAP reporter activity,[3]; [4],1.01
same,NF-kB SEAP reporter activity,[3]; [5],1.12
same,NF-kB SEAP reporter activity,[3]; [6],1.12
CC(=O)C(=O)Oc1ccccc1C(=O)O (library stock concentration (final ~1000-fold dilution): 10 mM),NF-kB SEAP reporter activity,[3]; agonist: LPS (TLR4) 0.1 ug/mL,1.07
same,NF-kB SEAP reporter activity,[3]; [4],1.04
same,NF-kB SEAP reporter activity,[3]; [5],0.887
same,NF-kB SEAP reporter activity,[3]; [6],1.12
CC(=O)C(=O)Oc1ccccc1C(=O)O,NF-kB SEAP reporter activity,[2]; [9],1.46
same,NF-kB SEAP reporter activity,[2]; [10],1.68
O=C(N/N=C/c1c(O)ccc2ccccc12)c1ccncc1,NF-kB SEAP reporter activity,[2]; [9],2.57
same,NF-kB SEAP reporter activity,[2]; [10],1.75
O=S(=O)(N=Cc1c(O)ccc2ccccc12)c1cccs1,NF-kB SEAP reporter activity,[2]; [9],0.768
same,NF-kB SEAP reporter activity,[2]; [10],1.03
NNC(=O)c1ccncc1,NF-kB SEAP reporter activity,[2]; [9],0.948
same,NF-kB SEAP reporter activity,[2]; [10],1.05
O=S(=O)(N=Cc1c(O)ccc2ccccc12)c1cccs1 (library stock concentration (final ~1000-fold dilution): 10 mM),NF-kB SEAP reporter activity,[3]; agonist: LPS (TLR4) 0.1 ug/mL,1.28
same,NF-kB SEAP reporter activity,[3]; [4],0.662
same,NF-kB SEAP reporter activity,[3]; [5],1.04
same,NF-kB SEAP reporter activity,[3]; [6],0.853
NNC(=O)c1ccncc1 (library stock concentration (final ~1000-fold dilution): 10 mM),NF-kB SEAP reporter activity,[3]; agonist: LPS (TLR4) 0.1 ug/mL,1.22
same,NF-kB SEAP reporter activity,[3]; [4],1.05
same,NF-kB SEAP reporter activity,[3]; [5],1.09
same,NF-kB SEAP reporter activity,[3]; [6],1.05
O=C(N/N=C/c1c(O)ccc2ccccc12)c1ccncc1 (library stock concentration (final ~1000-fold dilution): 10 mM),NF-kB SEAP reporter activity,[3]; agonist: LPS (TLR4) 0.1 ug/mL,2.18
same,NF-kB SEAP reporter activity,[3]; [4],2
same,NF-kB SEAP reporter activity,[3]; [5],1.15
same,NF-kB SEAP reporter activity,[3]; [6],1.92
Cl.c1ccc2c(-c3cnn4cc(-c5ccc(N6CCNCC6)cc5)cnc34)ccnc2c1 (library stock concentration (final ~1000-fold dilution): 10 mM water),NF-kB SEAP reporter activity,[3]; agonist: LPS (TLR4) 0.1 ug/mL,0.64
same,NF-kB SEAP reporter activity,[3]; [4],0.253
same,NF-kB SEAP reporter activity,[3]; [5],0.171
same,NF-kB SEAP reporter activity,[3]; [6],0.354
Cl.c1ccc2c(-c3cnn4cc(-c5ccc(N6CCNCC6)cc5)cnc34)ccnc2c1,NF-kB SEAP reporter activity,"[2]; library stock concentration (final ~1000-fold dilution): 10 mM water, cytotoxicity flag (confluency mask): not cytotoxic, agonist: Imiquimod (TLR7) […]",0.986
same,NF-kB SEAP reporter activity,"[2]; library stock concentration (final ~1000-fold dilution): 10 mM water, cytotoxicity flag (confluency mask): not cytotoxic, agonist: MPLA (TLR4) […]",0.571
C=CC1CC1(NC(=O)C1CC2CN1C(=O)C(C(C)(C)C)NC(=O)OC1CC1CCCCCc1nc3ccc(OC)cc3nc1O2)C(=O)NS(=O)(=O)C1CC1 (configuration not stated) (library stock concentration (final ~1000-fold dilution): 10 mM),NF-kB SEAP reporter activity,[3]; agonist: LPS (TLR4) 0.1 ug/mL,1.3
same,NF-kB SEAP reporter activity,[3]; [4],1.46
same,NF-kB SEAP reporter activity,[3]; [5],0.913
same,NF-kB SEAP reporter activity,[3]; [6],0.835
CC(C)(C)C1NC(=O)OC2CCCC2OC/C=C/C(F)(F)c2nc3ccccc3nc2OC2CC(C(=O)NC3(C(=O)NS(=O)(=O)C4(C)CC4)CC3C(F)F)N(C2)C1=O (configuration not stated) (library stock concentration (final ~1000-fold dilution): 10 mM),NF-kB SEAP reporter activity,[3]; agonist: LPS (TLR4) 0.1 ug/mL,1.29
same,NF-kB SEAP reporter activity,[3]; [4],2.62
same,NF-kB SEAP reporter activity,[3]; [5],0.986
same,NF-kB SEAP reporter activity,[3]; [6],2.09
C=CC1CC1(NC(=O)C1CC2CN1C(=O)C(C(C)(C)C)NC(=O)OC1CC1CCCCCc1nc3ccc(OC)cc3nc1O2)C(=O)NS(=O)(=O)C1CC1 (configuration not stated),NF-kB SEAP reporter activity,[2]; [9],1.3
same,NF-kB SEAP reporter activity,[2]; [10],1.22
CC(C)(C)C1NC(=O)OC2CCCC2OC/C=C/C(F)(F)c2nc3ccccc3nc2OC2CC(C(=O)NC3(C(=O)NS(=O)(=O)C4(C)CC4)CC3C(F)F)N(C2)C1=O (configuration not stated),NF-kB SEAP reporter activity,[2]; [9],2.27
same,NF-kB SEAP reporter activity,[2]; [10],2.15
CC(C)=CCCC(C)(OC1OC(CO)C(O)C(O)C1O)C1CCC2(C)C1C(O)CC1C3(C)CCC(O)C(C)(C)C3C(OC3OC(CO)C(O)C(O)C3OC3OCC(O)C(O)C3O)CC12C (configuration not stated),NF-kB SEAP reporter activity,[2]; [9],0.818
same,NF-kB SEAP reporter activity,[2]; [10],0.958
CC(C)=CCCC(C)(OC1OC(CO)C(O)C(O)C1O)C1CCC2(C)C1C(O)CC1C3(C)CCC(O)C(C)(C)C3C(OC3OC(CO)C(O)C(O)C3OC3OCC(O)C(O)C3O)CC12C (configuration not stated) (library stock concentration (final ~1000-fold dilution): 10 mM),NF-kB SEAP reporter activity,[3]; agonist: LPS (TLR4) 0.1 ug/mL,0.93
same,NF-kB SEAP reporter activity,[3]; [4],1.02
same,NF-kB SEAP reporter activity,[3]; [5],0.792
same,NF-kB SEAP reporter activity,[3]; [6],0.975
CS(=O)(=O)O.Fc1ccc(C2CCNCC2COc2ccc3c(c2)OCO3)cc1 (configuration not stated),NF-kB SEAP reporter activity,[2]; [8],1.43
CS(=O)(=O)O.Fc1ccc(C2CCNCC2COc2ccc3c(c2)OCO3)cc1 (configuration not stated) (library stock concentration (final ~1000-fold dilution): 10 mM),NF-kB SEAP reporter activity,[1]; agonist: LPS (TLR4) 0.1 ug/mL,1.08
same,NF-kB SEAP reporter activity,[1]; [4],0.542
same,NF-kB SEAP reporter activity,[1]; [5],0.486
same,NF-kB SEAP reporter activity,[1]; [6],0.425
Fc1ccc(Nc2nc(Nc3ccc(-c4nc5ccccc5[nH]4)cc3)nc(N3CCOCC3)n2)cc1,NF-kB SEAP reporter activity,[2]; [7],0.399
same,NF-kB SEAP reporter activity,[2]; [8],1.42
Fc1ccc(Nc2nc(Nc3ccc(-c4nc5ccccc5[nH]4)cc3)nc(N3CCOCC3)n2)cc1 (library stock concentration (final ~1000-fold dilution): 10 mM),NF-kB SEAP reporter activity,[1]; agonist: LPS (TLR4) 0.1 ug/mL,0.621
same,NF-kB SEAP reporter activity,[1]; [4],0.452
same,NF-kB SEAP reporter activity,[1]; [5],0.212
same,NF-kB SEAP reporter activity,[1]; [6],0.25
